Source: PubChem
MCL1 BIM primary = inhibitors of MCL1 binding to BIM-BH3, primary screen, biochemical, fluorescence polarization. GST-MCL1 / FITC-Bim-BH3 fluorescence polarization. inhibition, % at 10.9 µM. AID 2057, 2009. actives 0.68% (n = 320,000). Induced myeloid leukemia cell differentiation protein Mcl-1 (Homo sapiens), Q07820;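 active = inhibition above the mean inhibition of all tested compounds plus 3 SD, set per campaign, cut at about 40% in these data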;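 also: higher means more loss of mP so more displacement of Bim peptide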
eLon inh = inhibitors of E. coli Lon protease, primary screen, biochemical, fluorescence polarization. P0A9M0. purified E. coli Lon protease. inhibition, % at 7.94 µM. actives 0.42% (n = 360,000). AID 602123, 2011; in the data active = inhibition above about 13%, passing the limit was not always enough
Bcl-xL primary = inhibitors of human Bcl-xL, primary screen, biochemical, fluorescence polarization, HTS. Bcl-2-like protein 1 (Homo sapiens), Q07817. GST-Bcl-xL / FITC-Bim BH3 peptide fluorescence polarization. inhibition, % at 10.9 µM. actives 0.7% (n = 320,000). AID 2129, 2009;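 active = inhibition above the mean of all tested compounds plus 3 SD, cutoff set per campaign, cut at about 30% in these data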;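 also: inhibitors lower millipolarization by displacing the labeled peptide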
MEX-5 binding = MEX-5 zinc finger RNA-binding disruptors – biochemical, C. elegans, fluorescence polarization, MLPCN library, primary screen; MEX-5/FITC-TCR2 RNA binding; hits give low values; activity score (negative = inhibition of binding), % at 10 µM; actives 0.38% (n = 300,000);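 active = inhibition past about -25% in most replicates, and total fluorescence under double the plate's negative control median, limit read from the data; inconclusive = replicates evenly split on the limit, or fluorescence at least double controls; inactive = too little inhibition in most replicates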
EBV gp42 block = Epstein-Barr virus gp42 inhibitors, primary screen, biochemical, uHTS, fluorescence polarization; Glycoprotein 42 (Epstein-Barr virus (strain AG876)), Q1HVG2; Fluorescence polarization binding assay, mP read-out; inhibition, % (tested at 21.74 µM); actives 0.42% (n = 220,000); in the data active = inhibition above about 50%
GLD-1 RNA inh = GLD-1/TGE RNA complex disruptors, primary screen, biochemical, fluorescence polarization; purified GLD-1 + fluorescein TGE RNA; Female germline-specific tumor suppressor gld-1 (Caenorhabditis elegans), Q17339; AID 2280, 2010; inhibition, % at 5.96 µM; actives 0.44% (n = 320,000);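 active = percent inhibition above a per-plate cutoff, the plate mean of test compounds plus 3 SD, cut at about 30% in these data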
Target sequence (Q17339 whole entry, looked up): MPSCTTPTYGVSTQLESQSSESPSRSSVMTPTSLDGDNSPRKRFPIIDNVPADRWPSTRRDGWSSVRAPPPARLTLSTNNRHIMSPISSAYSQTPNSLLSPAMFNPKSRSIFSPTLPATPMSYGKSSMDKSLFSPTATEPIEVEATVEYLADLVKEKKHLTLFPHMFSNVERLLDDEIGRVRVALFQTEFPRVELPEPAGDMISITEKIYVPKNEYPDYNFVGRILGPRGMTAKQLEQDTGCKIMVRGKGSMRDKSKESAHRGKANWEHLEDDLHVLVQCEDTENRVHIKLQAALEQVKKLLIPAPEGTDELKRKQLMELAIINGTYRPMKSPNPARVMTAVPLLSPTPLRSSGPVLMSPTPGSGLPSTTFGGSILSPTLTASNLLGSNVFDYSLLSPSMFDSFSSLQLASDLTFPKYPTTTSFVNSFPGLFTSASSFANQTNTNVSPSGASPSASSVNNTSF
Numbers stand for hits; 0 = inactive; ? = inconclusive; - = not tested or not shown. Rows were chosen to be rich in hits. Some 1.5% of all compounds tested hit in one or more screens of this group.

SMILES	MCL1 BIM primary	eLon inh	Bcl-xL primary	MEX-5 binding	EBV gp42 block	GLD-1 RNA inh
Oc1ccc2cccnc2c1	44.6	0	40.3	0	0	0
N=C1C(c2nc3ccccc3[nH]2)=C(O)CN1c1ccc(CC(=O)O)cc1	0	0	0	-85	0	0
CC(C)(C)OC(=O)N[C@@H](C(=O)OC(C)(C)C)c1ccc2c(c1)OCO2	0	0	0	-	-	0
N#C[C@@H]1[C@@H]2C(=O)N(c3ccc4c(c3)OCCO4)C(=O)[C@@H]2C2c3ccccc3C=CN21 (stereo partly specified)	0	-	34	0	0	31
CC(C)(C)N1CC(c2nc3ccccc3n2CCOc2ccccc2)CC1=O (stereo unspecified)	0	0	0	0	67	0
CCOC(=O)c1ccc(CNC(=O)c2cc(COc3ccccc3SC)on2)o1	0	0	0	0	-	0
CCC(=S)/C=C1\Sc2ccc3ccccc3c2N1CCCS(=O)(=O)O	0	-	0	-68.1	0	0
CCN(CC)c1ccc2cc(C#N)c(=O)oc2c1	0	0	0	-56.9	0	0
Cc1ccc(S(=O)(=O)Nc2ccccc2F)cc1C(=O)NNC(=O)c1ccccc1O	0	0	0	-37.2	-	0
CCOc1ccc2[nH]c(=O)c(CN(CC3COCCO3)C(=O)C3CC3)cc2c1 (stereo unspecified)	0	0	0	0	51	0
O=C(/C(=C(\[O-])c1ccccc1)[n+]1ccc2ccccc2c1)c1ccccc1	0	0	0	0	74	0
Cc1ccc(S(=O)(=O)N2CC=C(c3c(C)n(C)c4ccccc34)CC2)cc1	0	0	0	0	0	0
Cc1ccn(C(=O)c2ccc(NC(=O)C3CCCCC3)cc2)n1	0	0	0	0	181.5	0
CC[C@H](C)/C=C/C1=CC2=C(Cl)C(=O)[C@@]3(C)OC(=O)C(C(=O)[C@H](C)[C@@H](C)O)=C3C2=CO1	0	0	32	0	-	0
COCCC(=O)N1CCC(Oc2ccc(C(=O)N3C[C@H]4CC[C@H]3C4)cc2)CC1	0	0	0	0	-	0
CCOc1ccc(C2CC(c3c(O)c4ccccc4oc3=O)=NN2c2ccccc2)cc1OC (stereo unspecified)	0	0	0	?	141	0
CN1CCC(=O)N([C@H](COc2ccccc2)Cc2ccccc2)CC1	0	0	0	0	-	0
CCOC(=O)C1=CCN(S(=O)(=O)c2ccccc2F)C1c1cccc(Cl)c1 (stereo unspecified)	-	0	-	-	-	-
CN(c1ccccc1)S(=O)(=O)c1cccc(NC(=O)CCNC(=O)c2ccco2)c1	-	0	-	-	-	-
NS(=O)(=O)c1ccc(CCNc2ccn3nc(-c4ccc(OCCN5CCOCC5)cc4)cc3n2)cc1	-	0	-	-	-	-
Nc1nnc(-c2cc3c(ccc4ccccc43)oc2=O)s1	-	-	-	-	66	-
O=C(Nc1nccs1)c1cccc(N2C(=O)c3cccc4c([N+](=O)[O-])ccc(c34)C2=O)c1	47	0	43	0	0	69
COc1ccc(NCC(=O)Nc2cccc(S(=O)(=O)N3CCCC3)c2)cc1Cl	-	0	-	-	-	0
COc1ccc(Cn2nnnc2CN(Cc2cc3ccc(C)cc3[nH]c2=O)C2CCCC2)cc1	0	0	0	0	0	0
COc1cc(C(c2c(C)[nH][nH]c2=O)c2c(C)[nH][nH]c2=O)cc([N+](=O)[O-])c1O	0	0	0	-80.5	0	0
SMILES	MCL1 BIM primary	eLon inh	Bcl-xL primary	MEX-5 binding	EBV gp42 block	GLD-1 RNA inh
Cc1nnc(N2C(=O)C(O)=C(C(=O)c3ccco3)C2c2ccc(F)cc2)s1 (stereo unspecified)	0	0	33.0	-27.5	76.2	45.0
Cc1[nH]c2ccccc2c1/C=N/NC(=S)NC(C)C	0	0	0	-26	0	0
CC(C)(C)N(Cc1ccccc1)C(=O)COC(=O)C1=NN(c2ccccc2)C(=O)CC1	-	0	-	-	-	-
c1cc(C(c2nnnn2C2CCCCC2)N2CCN3CCCC3C2)ccn1 (stereo unspecified)	0	0	37.4	0	0	0
COCCn1nnnc1CN(Cc1cc2cc(OC)c(OC)cc2[nH]c1=O)C1CCCC1	41.2	0	33.8	0	0	0
COc1ccc(-n2c(O)c(/C=N/NS(=O)(=O)c3ccc(C)cc3)c3ccccc3c2=O)cc1OC	0	0	48.4	0	0	0
CCOc1ccc(-n2cc(-c3ccc(OC)c(OC)c3)[nH]c2=S)cc1	0	0	0	0	0	0
O=C(NNC(=O)c1cnccn1)c1cccc([N+](=O)[O-])c1	0	0	0	-61	0	0
COc1ccc(Nc2ncccc2C(=O)NCc2ccccc2)cc1	0	0	0	0	0	0
Cc1cccn2c(=O)c(/C=C(\C#N)S(=O)(=O)c3ccccc3)c(N3CCN(Cc4ccccc4)CC3)nc12	0	0	31	0	-	0
COc1cccc(N=Nc2c(=O)[nH]n3c(=O)c4c([nH]c23)CCC4)c1	0	0	0	0	0	0
Cc1occc1C(=O)N/N=C/C1=C(N2CCOCC2)C(=C\c2ccc(Cl)cc2Cl)/CC1	0	0	0	-54.0	0	0
CCN(CC)C(=S)Oc1ccc(Cl)cc1Cl	0	0	0	0	0	0
O=C(O)c1cccc(S(=O)(=O)Nc2ccccc2Oc2ccccc2)c1	-	0	-	-	-	-
Cc1c(C(=O)NCc2ccc(F)cc2)sc(=O)n1Cc1ccccc1	-	0	-	-	-	-
Cc1cc(O)c(C=O)c2c1C(=O)Oc1c(CO)c(O)c3c(c1O2)C(O)OC3=O (stereo unspecified)	103	72	48	-	0	0
CCOC(=O)C1=C(COC(=O)C(C)(C)Oc2ccc(Cl)cc2)NC(=O)NC1C (stereo unspecified)	0	0	0	-	-	0
O=c1oc2ccc3ccccc3c2cc1-c1nnc(-c2ccccc2)o1	0	0	0	0	0	0
Cc1cc(Cl)ccc1OCCCC(=O)Nc1ccc(S(=O)(=O)Nc2ncccn2)cc1	0	0	0	0	-	0
CCCCn1nnnc1C(c1cc2ccccc2o1)N(C)CCc1ccccc1 (stereo unspecified)	-	0	-	-	-	-
C[C@H](CO)N1C[C@H](C)[C@@H](CN(C)C(=O)CN2CCOCC2)Oc2ncc(-c3cncnc3)cc2C1=O	-	0	-	-	-	-
C[C@H]1C=C(C(=O)NCc2nc3ccccc3[nH]2)O[C@@H](OCCCCO)C1	0	0	0	0	-	0
CCOC(=O)COn1c(=O)c(-c2cc3ccccc3o2)[n+]([O-])c2ccccc21	0	0	0	-37	0	0
CC(C)Cc1nnc(NC(=O)CCC(=O)N2CC(C)CC(C)C2)s1 (stereo unspecified)	0	0	0	-27.0	-	0
N#Cc1cc2c(=O)n3ccccc3nc2n(-c2ccccc2Cl)c1=O	0	0	0	-27	0	0
CC(O)(c1cccnc1)c1nc(-c2ccc3ccccc3c2)cs1 (stereo unspecified)	-	0	-	-	-	-
Cn1c(N)c(C(=O)COC(=O)c2cc(-c3ccco3)nc3ccccc23)c(=O)n(Cc2ccccc2)c1=O	42.6	-	0	0	0	0
CCNc1nn2ccccc2c1/C=C(\C#N)C(=O)OCC	0	0	0	-63.3	0	0
